# Experimental data: paper PMC7862700, “An all-to-all approach to the identification of sequence-specific readers for epigenetic DNA modifications on cytosine”
# Legend:
# Assay in all cases: DAPPL (digital affinity profiling via proximity ligation, sequencing); 10 mM Tris-HCl pH 7.5, 50 mM NaCl, 1 mM DTT, 4% glycerol, room temperature, 30 min; GST-TFs on glutathione beads, 16-mer random dsDNA library, 0.1% formaldehyde crosslink after washing; high values mean tight binding
# FEV = molecular target: T1, FEV (Homo sapiens, UniProt Q99581 1-238); settings: protein: recombinant; tags: N-terminal GST; dsDNA, one strand shown
# T1 sequence: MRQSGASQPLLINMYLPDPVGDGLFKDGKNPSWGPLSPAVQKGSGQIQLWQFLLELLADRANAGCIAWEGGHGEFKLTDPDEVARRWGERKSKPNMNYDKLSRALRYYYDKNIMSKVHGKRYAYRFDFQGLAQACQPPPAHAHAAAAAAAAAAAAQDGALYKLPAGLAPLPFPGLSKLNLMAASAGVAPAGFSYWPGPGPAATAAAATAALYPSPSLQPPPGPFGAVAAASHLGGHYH
# How it was run: (§1)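 GST fusions of human transcription factors were expressed in yeast and captured with glutathione beads. Once given DNA barcodes and pooled alongside a tag-only sample, they were incubated for 30 min at room temperature with 200 nmole of a random double-stranded 16-mer DNA library in Tris/NaCl/DTT/glycerol buffer, then washed, crosslinked (0.1% formaldehyde), proximity-ligated, PCR-amplified and sequenced on an Illumina NextSeq500. The binding signal of each hexamer is its read frequency for a factor divided by its frequency for the tag-only sample.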
# ETV5 = ETV5 (Homo sapiens, UniProt P41161 1-510); settings: protein: recombinant; tags: N-terminal GST; dsDNA, one strand shown
# Chain of ETV5 (P41161 whole entry): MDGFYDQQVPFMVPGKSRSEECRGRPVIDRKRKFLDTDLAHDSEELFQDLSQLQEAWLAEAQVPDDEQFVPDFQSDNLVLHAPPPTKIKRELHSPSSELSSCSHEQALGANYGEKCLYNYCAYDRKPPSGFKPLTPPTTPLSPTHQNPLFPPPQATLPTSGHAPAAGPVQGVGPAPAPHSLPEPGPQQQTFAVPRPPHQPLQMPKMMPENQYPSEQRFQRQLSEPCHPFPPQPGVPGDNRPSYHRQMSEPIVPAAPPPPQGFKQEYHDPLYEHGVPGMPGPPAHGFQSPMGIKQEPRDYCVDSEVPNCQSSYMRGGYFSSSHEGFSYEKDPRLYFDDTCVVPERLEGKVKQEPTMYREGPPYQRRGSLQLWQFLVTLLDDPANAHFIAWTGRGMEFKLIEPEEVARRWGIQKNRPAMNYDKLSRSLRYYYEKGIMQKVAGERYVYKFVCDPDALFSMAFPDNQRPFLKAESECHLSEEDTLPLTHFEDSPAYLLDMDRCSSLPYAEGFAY
# How it was run: as §1
# HSF1 = HSF1 (Homo sapiens, UniProt Q00613 1-529); settings: protein: recombinant; tags: N-terminal GST; chain copies: 3; dsDNA, one strand shown
# Chain of HSF1 (Q00613 whole entry): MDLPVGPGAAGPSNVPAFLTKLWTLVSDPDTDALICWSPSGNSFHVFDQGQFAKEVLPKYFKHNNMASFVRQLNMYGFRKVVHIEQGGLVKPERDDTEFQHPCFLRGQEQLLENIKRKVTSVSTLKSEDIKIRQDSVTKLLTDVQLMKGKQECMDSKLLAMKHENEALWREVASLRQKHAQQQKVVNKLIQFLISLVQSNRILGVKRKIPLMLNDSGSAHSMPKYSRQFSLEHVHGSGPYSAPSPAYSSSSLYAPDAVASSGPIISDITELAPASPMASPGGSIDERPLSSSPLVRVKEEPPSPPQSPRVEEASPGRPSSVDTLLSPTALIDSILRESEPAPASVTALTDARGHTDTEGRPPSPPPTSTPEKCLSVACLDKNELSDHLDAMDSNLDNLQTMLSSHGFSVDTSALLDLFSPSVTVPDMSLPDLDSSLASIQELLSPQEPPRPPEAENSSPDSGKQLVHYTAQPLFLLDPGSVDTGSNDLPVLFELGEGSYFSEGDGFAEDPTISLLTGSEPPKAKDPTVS
# How it was run: as §1
# SPIC = molecular target: T2, SPIC (Homo sapiens, UniProt Q8N5J4 1-248); settings: protein: recombinant; tags: N-terminal GST; dsDNA, one strand shown
# T2 sequence: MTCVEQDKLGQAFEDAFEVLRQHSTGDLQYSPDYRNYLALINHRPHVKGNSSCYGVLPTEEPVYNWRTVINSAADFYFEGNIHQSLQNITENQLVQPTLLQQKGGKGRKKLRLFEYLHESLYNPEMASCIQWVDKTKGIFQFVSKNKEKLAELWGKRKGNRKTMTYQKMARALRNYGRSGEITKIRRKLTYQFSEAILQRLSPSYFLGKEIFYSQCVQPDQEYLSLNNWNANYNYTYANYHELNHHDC
# How it was run: as §1
# ELF4 = ELF4 (Homo sapiens, UniProt Q99607 1-663); settings: protein: recombinant; tags: N-terminal GST; dsDNA, one strand shown
# Chain of ELF4 (Q99607 whole entry): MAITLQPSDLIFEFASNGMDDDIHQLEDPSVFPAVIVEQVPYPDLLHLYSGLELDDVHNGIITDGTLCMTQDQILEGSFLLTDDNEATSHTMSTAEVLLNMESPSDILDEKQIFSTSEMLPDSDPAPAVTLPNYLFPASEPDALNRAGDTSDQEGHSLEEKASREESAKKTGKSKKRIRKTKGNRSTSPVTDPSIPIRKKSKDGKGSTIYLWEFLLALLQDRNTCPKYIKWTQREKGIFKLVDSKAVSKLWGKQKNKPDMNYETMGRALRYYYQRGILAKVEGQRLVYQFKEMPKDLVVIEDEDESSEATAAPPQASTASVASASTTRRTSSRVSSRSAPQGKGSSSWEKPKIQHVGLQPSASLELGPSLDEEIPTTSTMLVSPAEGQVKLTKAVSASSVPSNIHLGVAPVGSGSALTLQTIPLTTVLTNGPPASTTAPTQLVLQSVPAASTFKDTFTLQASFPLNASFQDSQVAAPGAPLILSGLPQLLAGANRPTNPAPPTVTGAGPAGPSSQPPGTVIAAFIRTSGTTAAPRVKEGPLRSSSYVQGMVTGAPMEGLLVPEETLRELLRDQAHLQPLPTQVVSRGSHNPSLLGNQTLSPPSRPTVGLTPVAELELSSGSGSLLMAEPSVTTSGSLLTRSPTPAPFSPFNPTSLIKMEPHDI
# How it was run: as §1
# ELK4 = molecular target: T3, ELK4 (Homo sapiens, UniProt P28324-2 1-405); settings: protein: recombinant; tags: N-terminal GST; dsDNA, one strand shown
# T3 sequence: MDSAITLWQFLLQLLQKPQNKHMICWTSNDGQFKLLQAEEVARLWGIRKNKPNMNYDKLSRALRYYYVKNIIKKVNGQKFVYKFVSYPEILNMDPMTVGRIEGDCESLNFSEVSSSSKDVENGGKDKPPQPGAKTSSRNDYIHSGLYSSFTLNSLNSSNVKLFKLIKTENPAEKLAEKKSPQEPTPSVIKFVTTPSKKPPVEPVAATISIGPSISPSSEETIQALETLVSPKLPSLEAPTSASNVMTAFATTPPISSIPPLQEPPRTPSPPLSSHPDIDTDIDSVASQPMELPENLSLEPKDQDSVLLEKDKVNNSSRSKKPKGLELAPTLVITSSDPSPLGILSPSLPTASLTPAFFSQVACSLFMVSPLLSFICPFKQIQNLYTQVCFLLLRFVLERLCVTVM
# How it was run: as §1
# ETV2 = molecular target: T4, ETV2 (Homo sapiens, UniProt O00321 1-342); settings: protein: recombinant; tags: N-terminal GST; dsDNA, one strand shown
# T4 sequence: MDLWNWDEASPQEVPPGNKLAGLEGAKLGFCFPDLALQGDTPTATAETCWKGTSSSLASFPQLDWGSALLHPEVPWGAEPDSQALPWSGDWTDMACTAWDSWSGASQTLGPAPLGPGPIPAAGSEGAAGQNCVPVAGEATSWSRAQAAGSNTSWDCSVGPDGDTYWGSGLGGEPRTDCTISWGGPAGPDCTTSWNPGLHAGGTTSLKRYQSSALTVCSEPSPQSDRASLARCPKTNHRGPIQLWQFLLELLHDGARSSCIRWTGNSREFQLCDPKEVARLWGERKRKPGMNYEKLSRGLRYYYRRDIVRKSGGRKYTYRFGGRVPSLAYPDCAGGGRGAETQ
# How it was run: as §1
# ELF3 = molecular target: T5, ELF3 (Homo sapiens, UniProt P78545 1-371); settings: protein: recombinant; tags: N-terminal GST; dsDNA, one strand shown
# T5 sequence: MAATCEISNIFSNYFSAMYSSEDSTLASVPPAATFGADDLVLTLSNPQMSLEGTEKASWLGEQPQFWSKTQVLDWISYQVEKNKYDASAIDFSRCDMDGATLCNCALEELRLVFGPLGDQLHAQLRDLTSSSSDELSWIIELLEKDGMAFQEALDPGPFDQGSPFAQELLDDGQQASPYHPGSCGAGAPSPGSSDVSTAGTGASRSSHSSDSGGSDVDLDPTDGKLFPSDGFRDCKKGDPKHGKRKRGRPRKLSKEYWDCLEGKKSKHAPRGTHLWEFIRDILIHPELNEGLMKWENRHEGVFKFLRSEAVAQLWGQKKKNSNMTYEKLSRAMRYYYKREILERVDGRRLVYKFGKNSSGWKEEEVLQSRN
# How it was run: as §1
# CRX = CRX (Homo sapiens, UniProt O43186 1-299); settings: protein: recombinant; tags: N-terminal GST; dsDNA, one strand shown
# Chain of CRX (O43186 whole entry): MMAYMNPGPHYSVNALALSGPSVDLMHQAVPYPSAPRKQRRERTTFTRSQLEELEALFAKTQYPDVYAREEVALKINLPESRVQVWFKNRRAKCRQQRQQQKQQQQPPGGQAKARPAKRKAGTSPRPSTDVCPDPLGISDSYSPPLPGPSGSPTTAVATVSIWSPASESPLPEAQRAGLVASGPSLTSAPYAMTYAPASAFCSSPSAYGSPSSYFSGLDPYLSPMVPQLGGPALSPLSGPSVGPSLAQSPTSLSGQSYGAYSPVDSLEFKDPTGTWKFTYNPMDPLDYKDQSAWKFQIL
# How it was run: as §1
# ETV1 = ETV1 (Homo sapiens, UniProt P50549 1-477); settings: protein: recombinant; tags: N-terminal GST; dsDNA, one strand shown
# Chain of ETV1 (P50549 whole entry): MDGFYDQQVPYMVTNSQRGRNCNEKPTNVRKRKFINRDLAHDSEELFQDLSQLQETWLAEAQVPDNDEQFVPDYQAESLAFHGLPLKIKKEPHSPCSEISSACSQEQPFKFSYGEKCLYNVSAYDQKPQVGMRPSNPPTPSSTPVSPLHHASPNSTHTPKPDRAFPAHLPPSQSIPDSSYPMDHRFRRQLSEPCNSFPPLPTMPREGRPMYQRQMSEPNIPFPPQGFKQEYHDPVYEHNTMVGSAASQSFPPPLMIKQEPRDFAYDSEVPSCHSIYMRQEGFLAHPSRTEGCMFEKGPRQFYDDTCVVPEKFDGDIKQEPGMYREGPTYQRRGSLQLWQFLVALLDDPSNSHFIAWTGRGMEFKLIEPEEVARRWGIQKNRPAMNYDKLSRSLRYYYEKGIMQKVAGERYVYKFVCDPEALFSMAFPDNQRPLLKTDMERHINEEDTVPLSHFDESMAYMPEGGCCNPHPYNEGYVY
# How it was run: as §1
# ERF = molecular target: T6, ERF (Homo sapiens, UniProt P50548 1-548); settings: protein: recombinant; tags: N-terminal GST; dsDNA, one strand shown
# T6 sequence: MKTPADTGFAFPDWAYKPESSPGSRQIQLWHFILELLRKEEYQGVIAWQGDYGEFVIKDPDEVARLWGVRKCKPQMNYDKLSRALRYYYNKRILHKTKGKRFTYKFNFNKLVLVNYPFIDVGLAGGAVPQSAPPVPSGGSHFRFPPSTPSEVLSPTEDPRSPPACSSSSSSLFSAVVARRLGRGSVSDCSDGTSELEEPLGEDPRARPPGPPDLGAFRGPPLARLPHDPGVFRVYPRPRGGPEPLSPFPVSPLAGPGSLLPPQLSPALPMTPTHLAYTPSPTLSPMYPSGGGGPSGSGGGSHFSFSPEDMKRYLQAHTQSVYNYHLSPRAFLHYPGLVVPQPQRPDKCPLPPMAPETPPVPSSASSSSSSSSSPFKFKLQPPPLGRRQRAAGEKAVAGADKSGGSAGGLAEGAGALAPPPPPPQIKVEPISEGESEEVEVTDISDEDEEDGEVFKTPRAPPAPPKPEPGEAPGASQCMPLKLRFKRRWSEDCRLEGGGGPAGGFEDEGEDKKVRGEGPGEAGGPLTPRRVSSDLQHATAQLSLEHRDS
# How it was run: as §1
# ETV3L = molecular target: T7, ETV3L (Homo sapiens, UniProt Q6ZN32 1-361); settings: protein: recombinant; tags: N-terminal GST; dsDNA, one strand shown
# T7 sequence: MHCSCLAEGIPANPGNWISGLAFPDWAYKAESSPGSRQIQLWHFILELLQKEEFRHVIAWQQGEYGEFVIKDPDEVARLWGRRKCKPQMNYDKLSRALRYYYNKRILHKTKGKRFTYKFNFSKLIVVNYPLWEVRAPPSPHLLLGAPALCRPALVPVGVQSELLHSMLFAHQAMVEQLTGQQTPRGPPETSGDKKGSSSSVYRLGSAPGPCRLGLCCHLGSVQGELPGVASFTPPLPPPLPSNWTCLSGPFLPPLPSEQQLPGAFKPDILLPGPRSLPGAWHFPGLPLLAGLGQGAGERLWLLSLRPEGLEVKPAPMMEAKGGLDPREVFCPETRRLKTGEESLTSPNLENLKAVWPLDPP
# How it was run: as §1
# ETS2 = molecular target: T8, ETS2 (Homo sapiens, UniProt P15036 1-469); settings: protein: recombinant; tags: N-terminal GST; dsDNA, one strand shown
# T8 sequence: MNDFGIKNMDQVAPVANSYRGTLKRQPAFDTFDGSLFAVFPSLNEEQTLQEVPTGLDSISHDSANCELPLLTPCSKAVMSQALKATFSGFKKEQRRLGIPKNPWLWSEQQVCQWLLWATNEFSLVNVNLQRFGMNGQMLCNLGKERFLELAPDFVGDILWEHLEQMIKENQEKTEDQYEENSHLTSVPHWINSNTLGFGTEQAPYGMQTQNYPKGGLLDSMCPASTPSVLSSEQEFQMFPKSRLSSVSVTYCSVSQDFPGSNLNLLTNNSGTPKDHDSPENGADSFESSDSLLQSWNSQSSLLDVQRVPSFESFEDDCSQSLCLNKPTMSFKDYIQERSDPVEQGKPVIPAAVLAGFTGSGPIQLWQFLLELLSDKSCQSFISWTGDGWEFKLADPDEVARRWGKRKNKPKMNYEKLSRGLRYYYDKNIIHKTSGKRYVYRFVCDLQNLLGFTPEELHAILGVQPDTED
# How it was run: as §1
# SPDEF = molecular target: T9, SPDEF (Homo sapiens, UniProt O95238 1-335); settings: protein: recombinant; tags: N-terminal GST; dsDNA, one strand shown
# T9 sequence: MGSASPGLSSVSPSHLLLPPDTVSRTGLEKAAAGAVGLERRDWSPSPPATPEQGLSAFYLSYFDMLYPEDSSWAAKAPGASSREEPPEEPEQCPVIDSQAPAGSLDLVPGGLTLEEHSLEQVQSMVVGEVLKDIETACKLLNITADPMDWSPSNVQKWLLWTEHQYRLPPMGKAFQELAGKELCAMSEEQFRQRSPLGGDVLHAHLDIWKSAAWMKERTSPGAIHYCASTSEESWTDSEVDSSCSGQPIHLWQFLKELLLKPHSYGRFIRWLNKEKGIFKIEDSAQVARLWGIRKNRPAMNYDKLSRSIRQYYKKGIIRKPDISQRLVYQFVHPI
# How it was run: as §1
# ETV7 = molecular target: T10, ETV7 (Homo sapiens, UniProt Q9Y603 1-341); settings: protein: recombinant; tags: N-terminal GST; dsDNA, one strand shown
# T10 sequence: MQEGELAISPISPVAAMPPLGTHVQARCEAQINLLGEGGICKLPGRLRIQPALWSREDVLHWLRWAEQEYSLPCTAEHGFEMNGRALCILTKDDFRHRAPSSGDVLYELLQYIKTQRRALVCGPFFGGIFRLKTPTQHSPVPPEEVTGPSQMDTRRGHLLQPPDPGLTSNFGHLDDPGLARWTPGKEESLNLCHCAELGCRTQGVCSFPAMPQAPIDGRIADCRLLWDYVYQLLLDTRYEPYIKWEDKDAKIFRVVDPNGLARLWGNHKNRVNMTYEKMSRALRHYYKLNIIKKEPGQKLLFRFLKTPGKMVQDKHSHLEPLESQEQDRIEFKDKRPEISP
# How it was run: as §1
# ELF5 = molecular target: T11, ELF5 (Homo sapiens, UniProt Q9UKW6-2 1-255); settings: protein: recombinant; tags: N-terminal GST; dsDNA, one strand shown
# T11 sequence: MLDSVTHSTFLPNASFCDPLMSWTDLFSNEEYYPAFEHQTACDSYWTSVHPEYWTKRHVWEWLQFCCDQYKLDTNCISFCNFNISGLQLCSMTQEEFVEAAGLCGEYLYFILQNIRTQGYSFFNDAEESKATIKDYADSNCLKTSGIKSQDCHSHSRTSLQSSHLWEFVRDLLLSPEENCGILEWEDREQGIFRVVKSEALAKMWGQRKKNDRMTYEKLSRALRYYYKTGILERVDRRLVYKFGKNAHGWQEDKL
# How it was run: as §1
# ETV3 = molecular target: T12, ETV3 (Homo sapiens, UniProt P41162-2 1-143); settings: protein: recombinant; tags: N-terminal GST; dsDNA, one strand shown
# T12 sequence: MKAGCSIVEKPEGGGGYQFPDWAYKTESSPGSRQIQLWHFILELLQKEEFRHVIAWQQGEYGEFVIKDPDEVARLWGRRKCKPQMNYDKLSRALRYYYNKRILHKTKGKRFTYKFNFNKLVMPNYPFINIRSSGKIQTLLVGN
# How it was run: as §1
# ETV6 = ETV6 (Homo sapiens, UniProt P41212 1-452); settings: protein: recombinant; tags: N-terminal GST; dsDNA, one strand shown
# Chain of ETV6 (P41212 whole entry): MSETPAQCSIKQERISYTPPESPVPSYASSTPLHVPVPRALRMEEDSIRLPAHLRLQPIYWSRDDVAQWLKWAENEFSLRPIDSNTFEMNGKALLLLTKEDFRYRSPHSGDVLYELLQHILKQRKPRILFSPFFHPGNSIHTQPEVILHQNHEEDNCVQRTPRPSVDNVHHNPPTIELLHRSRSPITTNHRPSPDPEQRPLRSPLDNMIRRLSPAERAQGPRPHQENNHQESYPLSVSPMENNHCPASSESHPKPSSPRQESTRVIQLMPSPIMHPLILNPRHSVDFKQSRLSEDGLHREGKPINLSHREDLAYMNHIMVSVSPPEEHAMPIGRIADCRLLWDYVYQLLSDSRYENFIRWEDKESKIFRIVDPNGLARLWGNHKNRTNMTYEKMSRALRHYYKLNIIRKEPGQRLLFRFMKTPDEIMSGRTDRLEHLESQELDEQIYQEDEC
# How it was run: as §1
sequence,measurement,setting,value
AAAACG,binding signal,FEV,"1.18 fold enrichment (6-mer frequency, TF over GST control)"
same,binding signal,ETV5,"1.29 fold enrichment (6-mer frequency, TF over GST control)"
same,binding signal,HSF1,"1.06 fold enrichment (6-mer frequency, TF over GST control)"
same,binding signal,SPIC,"1.3 fold enrichment (6-mer frequency, TF over GST control)"
same,binding signal,ELF4,"1.22 fold enrichment (6-mer frequency, TF over GST control)"
same,binding signal,ELK4,"1.19 fold enrichment (6-mer frequency, TF over GST control)"
same,binding signal,ETV2,"1.24 fold enrichment (6-mer frequency, TF over GST control)"
same,binding signal,ELF3,"1.16 fold enrichment (6-mer frequency, TF over GST control)"
same,binding signal,CRX,"1.05 fold enrichment (6-mer frequency, TF over GST control)"
same,binding signal,ETV1,"1.21 fold enrichment (6-mer frequency, TF over GST control)"
same,binding signal,ERF,"1.24 fold enrichment (6-mer frequency, TF over GST control)"
same,binding signal,ETV3L,"1.19 fold enrichment (6-mer frequency, TF over GST control)"
same,binding signal,ETS2,"1.21 fold enrichment (6-mer frequency, TF over GST control)"
same,binding signal,SPDEF,"1.2 fold enrichment (6-mer frequency, TF over GST control)"
same,binding signal,ETV7,"1.14 fold enrichment (6-mer frequency, TF over GST control)"
same,binding signal,ELF5,"1.18 fold enrichment (6-mer frequency, TF over GST control)"
same,binding signal,ETV3,"1.15 fold enrichment (6-mer frequency, TF over GST control)"
same,binding signal,ETV6,"1.25 fold enrichment (6-mer frequency, TF over GST control)"
